Here are results for 56 compounds from PubChem BioAssay AID743279 (National Center for Advancing Translational Sciences (NCATS), 2014).

The campaign covered roughly 360,000 compounds. About 17,000 (4.7%) were called active. Another 5% or so got no clear call; they are omitted. What follows is part of a selection rich in actives, with near analogues and random picks from the rest. Unmarked numbers belong to inactive results. Rule as the data show it: active = activity change below about -50%; inconclusive = mostly about -30% to -49%; inactive = weaker than that.
% is scaled to controls: 0 for no effect and ±100 for the full control effect.

This assay is described as follows: qHTS for Inhibitors of Inflammasome Signaling: IL-1-beta AlphaLISA Primary Screen. The conditions noted are these: THP-1 LPS/ATP IL-1B secretion, 16 h; at 57.5 µM, hits give low values. The method, boiled down:
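Secreted IL-1B measured by AlphaLISA bead assay after 16 h compound exposure of THP-1 cells; compounds (final up to 57.5 uM) added 1 h before LPS (250 ng/mL) and ATP (1.25 mM) stimulation; lower signal means less secretion.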
Take `O=C(NCC(O)c1nc2ccccc2[nH]1)c1ccc(Br)cc1` (stereo unspecified): the activity change is 1.41%.
The same measure for `CCc1ccccc1NC(=O)CSc1nnc([C@@H](NC(=O)OC(C)(C)C)C(C)C)o1`: 11.8%; for `COc1cccc(/C=C2/SC(=S)N(CC(=O)NC3C=CS(=O)(=O)C3)C2=O)c1` (stereo unspecified): -11%; for `COC1(C2=NCCN2)COc2ccccc2O1` (stereo unspecified): 6.63%.
Regarding `Cc1c(C(C)(C)O)[nH]c2ccc(C#N)cc12`, the activity change is 38.6%.
The same measure for `CCOC(=O)c1cccc(NC(=O)c2ccc(F)cc2F)c1`: 13.7%.
To `CC1CCN(C(=O)COC(=O)c2cc(S(=O)(=O)N3CCOCC3)ccc2Cl)CC1` belongs 11%; to `COc1cccc(-c2ccc(SCC(=O)N3CCN(c4ccccc4)CC3)nn2)c1`, -69.3% (active); to `CC1(C(=O)Nc2ccc3c(c2)OCCO3)CCN1C(=O)Cc1cc(F)ccc1F` (stereo unspecified), -2.62%.
The same measure for `COc1ccc(S(=O)(=O)N2CCCCCC2)cc1C(=O)N(C)Cc1cccc(OC)c1OC`: -8.59%; for `CC(C)n1cnc2c(Nc3cccc(Cl)c3)nc(N(CCO)CCCO)nc21`: -97.4% (active).
Regarding `CSc1nsc(NC(=O)Nc2ccccc2)n1`, the activity change was 0%.
To `COc1ccccc1-c1nn(Cc2ccccc2)cc1C(=O)N1CCN(c2ncccn2)CC1` belongs 1.02%.
In the case of `O=C(NCCC1=CCCCC1)C1CCN(Cc2cnn(-c3ccccc3)c2-n2cccc2)CC1`, the activity change is -64.8% (active).
To `CCc1ccccc1NC(=O)CN1CCN(C(=O)c2cc(C3CC3)nn2-c2ccccc2)CC1` belongs -18.2%; to `CC(C)(C)Nc1nc(-c2ccccn2)nc2ccccc12`, -9.69%; to `O=c1c2c(-c3ccccc3)ccnc2[nH]n1-c1ccccc1`, -16.4%.
To `CC(=O)Nc1ccc(Nc2cc(C)nc(Nc3ccc(NC(C)=O)cc3)n2)cc1` belongs 0.0358%; to `CCOC(=O)[C@]12CCCC=C1N(CCC1=CCCCC1)C(=O)[C@H](CC(=O)N1CCN(C(=O)c3ccco3)CC1)C2`, -5.52%.
The same measure for `O=C(COC(=O)c1ccccc1NC(=O)c1ccco1)Nc1ccc2c(c1)OC(F)(F)O2`: 22.1%.
For the compound `C[C@@]12C(=O)N(c3cccc(Br)c3)C(=O)N1[C@H](c1ccc(Cl)cc1)[C@@H]1C(=O)N(C3CCCCC3)C(=O)[C@@H]12`, the activity change was -60.3% (active).
The same measure for `CC(=O)c1cccc(-c2cnc3c(NC=O)cc(-c4ccc(N5CCN(C)CC5)cc4)cn23)c1`: 108%; for `Cc1cccc(C)c1NC(=O)CNC(=O)c1ccc(N2CCOCC2)c([N+](=O)[O-])c1`: -0.22%; for `Cc1cccc(-c2nc(Nc3ccc(O)cc3)c3ccccc3n2)c1`: -81.3% (active).
With `COc1ccc(-c2nnc(SC(C)C(=O)NC3CC3)o2)cc1` (stereo unspecified), the activity change was -5.66%.
To `CCCCC(O)(CCCC)C(=O)NN(C(=O)CCl)c1ccccc1` belongs -78.2% (active); to `CCc1cccc(C)c1NC(=O)COC(=O)CNC(=O)c1cccs1`, 16.5%.
The same measure for `Nc1[nH]c(C(=O)c2ccccc2)c(-c2ccncc2)c1C(=O)NCc1cccc2ccccc12`: 7.69%; for `Cc1ccc(CN(C(=O)c2sc3ccccc3c2Cl)C2CCS(=O)(=O)C2)cc1` (stereo unspecified): -2.89%; for `O=C(NCCOc1ccccc1)c1ccccc1F`: -17.7%.
As for `CN(C)c1ccc(S(=O)(=O)NCC(=O)NCC2CCCCC2)cc1[N+](=O)[O-]`, the activity change was 8.52%.
To `C/C(=N\Nc1ccccc1)c1cccs1` belongs 40.5%; to `COc1cc(C2C(C#N)=C(N)Oc3n[nH]c(-c4ccccn4)c32)cc(OC)c1OC` (stereo unspecified), 1.38%; to `Cc1ccc(Nc2nc(CSc3nnc(-c4ccncc4)n3-c3ccccc3C)cs2)cc1`, -74.1% (active).
To `CCOC(=O)[C@]12CCCC=C1N(Cc1cccc3ccccc13)C(=O)[C@H](CC(=O)NCC13CC4CC(CC(C4)C1)C3)C2` belongs -26.5%.
To `COc1ccc(C(=O)OCC(=O)Nc2cccc(C(C)=O)c2)cc1OC` belongs 20.1%; to `CCOc1ccccc1NS(=O)(=O)c1c[nH]c(C(=O)OC)c1`, 5.96%.
With `Cc1ccc2c(N)c(C(=O)c3ccccc3)sc2n1`, the activity change is -69.1% (active).
Turning to `COc1ccccc1C(=O)COC(=O)CNS(=O)(=O)c1ccc(NC(C)=O)cc1`, the activity change was 9.71%.
The same measure for `COc1cc2c(cc1OC)C(Cc1cc(OC)c(OC)cc1[N+](=O)[O-])=NCC2`: -58.9% (active); for `Cc1cccc(N(C)C(=O)c2cc3c(=O)[nH]c4ccc(C)cc4c3s2)c1`: 3.44%; for `CCCCCn1nnnc1C1c2ccccc2C(=O)N1Cc1ccco1` (stereo unspecified): 0%.
Consider `COC(=O)[C@H]1C[C@H](OC(=O)NCc2ccccc2)[C@@]2(O)CN(S(=O)(=O)c3ccc(C)cc3)CC2[C@H]1C(=O)OC` (stereo partly specified), for which the activity change is -4.9%.
The same measure for `O=C(C[C@H]1C[C@@H]2c3cc(NC(=O)C4CCC4)ccc3O[C@@H]2[C@H](CO)O1)NC1CCCCC1`: 13%.
To `COc1ccc(NC2CC(=O)N(C)C2=O)cc1` (stereo unspecified) belongs 19.6%.
The same measure for `O=C(c1cnc(Cl)c(Cl)c1)N1CCN(S(=O)(=O)c2ccc(F)cc2)CC1`: -12.3%; for `CC1CCN(C2=NC(=O)/C(=C/c3cn[nH]c3-c3ccccc3)S2)CC1`: -59.2% (active); for `CCN1C(=O)[C@H]2[C@@H](c3ccc(C(F)(F)F)cc3)N[C@]3(CCCN(Cc4ccc(Br)cc4)C3=O)[C@H]2C1=O`: -19.9%.
`CC(C)C[C@@H]1COc2cc(N3CCC[C@@H]3CO)ccc2S(=O)(=O)N1`: the activity change is 24.4%.
To `CC(C=Cc1ccccc1)=NNS(=O)(=O)c1ccc([N+](=O)[O-])cc1` belongs -3.19%; to `CCN1C(=O)[C@H]2[C@@H](c3ccccc3)N[C@]3(CCCN(Cc4ccc(C)cc4)C3=O)[C@H]2C1=O`, -7.34%.
Take `O=C(c1ccc(CS(=O)Cc2ccccc2Cl)o1)N1CCN(c2ccccc2)CC1` (stereo unspecified): the activity change was -50.4% (active).
To `CCOC(=O)C1(CCOC)CCN(Cc2ccc(C(=O)OC)cc2)CC1` belongs 4.83%; to `Cc1cc(Br)cn2c(Cc3ccsc3)c(-c3ccc(C#N)cc3)nc12`, -10.8%; to `COC(=O)[C@@]1(Cc2ccc(F)cc2)[C@H]2c3cc(C(=O)N(C)C)n(CCc4c[nH]c5ccc(OC)cc45)c3C[C@H]2CN1C(=O)c1ccccc1`, -25.7%.
In the case of `COCCCN1C(=O)C(CC(=O)NCc2cccs2)CC(C(=O)N2CCOCC2)=C1C` (stereo unspecified), the activity change was -1.75%.
